Data published in the supplement of paper PMC8728848.
Many of the other results were omitted from the sample, so the strongest signals are more common in it than they were.

How the values were obtained:
Assay in all cases: glycan array binding signal (z-score within array); higher = stronger binding
Conditions in all cases: glycan notation: IUPAC condensed, linker removed
[1] = target: Fuc(a1-2)Gal
Outline: (§1)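 Arrays were curated from the Consortium for Functional Glycomics database, 3228 in total, and kept only where the protein sequence was available. Binding is expressed as a within-array Z-score. This score was averaged across arrays of the same protein sequence at different concentrations or buffers and across linkers, and negative values can be read as non-binding.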

[2] = target: Fuc(a1-2)Gal(b1-3)GlcNAc(b1-2)Man(a1-3)[Fuc(a1-2)Gal(b1-3)GlcNAc(b1-2)Man(a1-6)]Man(b1-4)GlcNAc(b1-4)GlcNAc
Outline: as §1

[3] = target: Fuc(a1-2)Gal(b1-3)GlcNAc(b1-3)[Gal(b1-4)GlcNAc(b1-6)]Gal(b1-4)Glc
Outline: as §1

[4] = target: Fuc(a1-2)Gal(b1-3)[Fuc(a1-4)]GlcNAc(b1-2)Man(a1-3)[Fuc(a1-2)Gal(b1-3)[Fuc(a1-4)]GlcNAc(b1-2)Man(a1-6)]Man(b1-4)GlcNAc(b1-4)[Fuc(a1-6)]GlcNAc(b1-4)[Fuc(a1-6)]GlcNAc
Outline: as §1

[5] = target: Fuc(a1-2)Gal(b1-4)GlcNAc(b1-2)[Fuc(a1-2)Gal(b1-4)GlcNAc(b1-4)]Man(a1-3)[Fuc(a1-2)Gal(b1-4)GlcNAc(b1-2)Man(a1-6)]Man(b1-4)GlcNAc(b1-4)GlcNAc
Outline: as §1

[6] = target: Fuc(a1-2)Gal(b1-4)GlcNAc(b1-6)GalNAc
Outline: as §1

[7] = target: Fuc(a1-2)Gal(b1-4)[Fuc(a1-3)]GlcNAc(b1-2)Man(a1-3)[Fuc(a1-2)Gal(b1-4)[Fuc(a1-3)]GlcNAc(b1-2)Man(a1-6)]Man(b1-4)GlcNAc(b1-4)[Fuc(a1-6)]GlcNAc
Outline: as §1

[8] = target: Fuc(a1-2)Gal6S(b1-4)Glc
Outline: as §1

[9] = target: Fuc(a1-2)[Gal(a1-3)]Gal(b1-3)GlcNAc(b1-6)GalNAc
Outline: as §1

[10] = target: Fuc(a1-2)[Gal(a1-3)]Gal(b1-4)GlcNAc(b1-3)GalNAc
Outline: as §1

[11] = target: Fuc(a1-2)[Gal(a1-3)]Gal(b1-4)[Fuc(a1-3)]GlcNAc(b1-3)GalNAc
Outline: as §1

[12] = target: Fuc(a1-2)[GalNAc(a1-3)]Gal
Outline: as §1

[13] = target: Fuc(a1-2)[GalNAc(a1-3)]Gal(b1-3)GlcNAc
Outline: as §1

[14] = target: Fuc(a1-2)[GalNAc(a1-3)]Gal(b1-4)GlcNAc
Outline: as §1

[15] = target: Fuc(a1-2)[GalNAc(a1-4)]Gal(b1-4)GlcNAc
Outline: as §1

[16] = target: Gal(a1-3)[Gal(a1-4)]Gal(b1-4)GlcNAc
Outline: as §1

[17] = target: Gal(a1-4)Gal(b1-4)GlcNAc(b1-3)Gal(b1-4)Glc
Outline: as §1

[18] = target: Gal(b1-3)Gal(b1-4)GlcNAc
Outline: as §1

[19] = target: Gal(b1-3)GalNAc(b1-4)Gal(b1-4)Glc
Outline: as §1

[20] = target: Gal(b1-3)GlcNAc(b1-2)Man(a1-3)[GlcNAc(b1-4)][Gal(b1-3)GlcNAc(b1-2)Man(a1-6)]Man(b1-4)GlcNAc(b1-4)GlcNAc
Outline: as §1

[21] = target: Gal(b1-3)GlcNAc(b1-2)[Gal(b1-3)GlcNAc(b1-6)]Man(a1-6)[Gal(b1-3)GlcNAc(b1-2)Man(a1-3)]Man(b1-4)GlcNAc(b1-4)GlcNAc
Outline: as §1

[22] = target: Gal(b1-3)GlcNAc(b1-3)Gal(b1-4)GlcNAc(b1-2)Man(a1-3)[Gal(b1-3)GlcNAc(b1-3)Gal(b1-4)GlcNAc(b1-2)Man(a1-6)]Man(b1-4)GlcNAc(b1-4)GlcNAc
Outline: as §1

[23] = target: Gal(b1-3)[Fuc(a1-4)]GlcNAc(b1-2)Man
Outline: as §1

[24] = target: Gal(b1-3)[Fuc(a1-4)]GlcNAc(b1-2)Man(a1-3)[Gal(b1-3)[Fuc(a1-4)]GlcNAc(b1-2)Man(a1-6)]Man(b1-4)GlcNAc(b1-4)[Fuc(a1-6)]GlcNAc
Outline: as §1

[25] = target: Gal(b1-4)GalNAc(b1-3)[Fuc(a1-2)]Gal(b1-4)GlcNAc
Outline: as §1

[26] = target: Gal(b1-4)GlcNAc(b1-2)Man(a1-3)[Man(a1-6)]Man(b1-4)GlcNAc(b1-4)GlcNAc
Outline: as §1

[27] = target: Gal(b1-4)GlcNAc(b1-2)[Gal(b1-4)GlcNAc(b1-6)]Man(a1-6)[GlcNAc(b1-4)][Gal(b1-4)GlcNAc(b1-2)Man(a1-3)]Man(b1-4)GlcNAc(b1-4)GlcNAc
Outline: as §1

[28] = target: Gal(b1-4)GlcNAc(b1-3)Gal(b1-3)GalNAc
Outline: as §1

[29] = target: Gal(b1-4)GlcNAc(b1-3)Gal(b1-4)GlcNAc(b1-2)Man(a1-3)[Gal(b1-4)GlcNAc(b1-3)Gal(b1-4)GlcNAc(b1-2)Man(a1-6)]Man(b1-4)GlcNAc(b1-4)GlcNAc
Outline: as §1

[30] = target: Gal(b1-4)GlcNAc(b1-3)Gal(b1-4)GlcNAc(b1-3)Gal(b1-4)GlcNAc(b1-3)Gal(b1-4)GlcNAc(b1-3)Gal(b1-4)GlcNAc(b1-2)[Gal(b1-4)GlcNAc(b1-3)Gal(b1-4)GlcNAc(b1-3)Gal(b1-4)GlcNAc(b1-3)Gal(b1-4)GlcNAc(b1-3)Gal(b1-4)GlcNAc(b1-6)]Man(a1-6)[Gal(b1-4)GlcNAc(b1-3)Gal(b1-4)GlcNAc(b1-3)Gal(b1-4)GlcNAc(b1-3)Gal(b1-4)GlcNAc(b1-3)Gal(b1-4)GlcNAc(b1-2)Man(a1-3)]Man(b1-4)GlcNAc(b1-4)[Fuc(a1-6)]GlcNAc
Outline: as §1

[31] = target: Gal(b1-4)GlcNAc(b1-3)[Gal(b1-4)GlcNAc(b1-6)]Gal(b1-4)GlcNAc
Outline: as §1

[32] = target: Gal3S(b1-4)Glc
Outline: as §1

[33] = target: Gal6S(b1-3)GlcNAc
Outline: as §1

[34] = target: GalNAc(a1-3)GalNAc(b1-3)Gal(a1-4)Gal(b1-4)Glc
Outline: as §1

[35] = target: GalNAc(b1-3)GalNAc
Outline: as §1

[36] = target: GalNAc(b1-4)GlcNAc(b1-2)Man(a1-3)[GalNAc(b1-4)GlcNAc(b1-2)Man(a1-6)]Man(b1-4)GlcNAc(b1-4)GlcNAc
Outline: as §1

[37] = target: Glc(a1-6)Glc(a1-6)Glc
Outline: as §1

[38] = target: Glc(b1-6)Glc
Outline: as §1

[39] = target: GlcNAc(a1-4)Gal(b1-4)GlcNAc(b1-3)Gal(b1-4)[Fuc(a1-3)]GlcNAc(b1-3)Gal(b1-4)[Fuc(a1-3)]GlcNAc
Outline: as §1

[40] = target: GlcNAc(b1-3)Gal(b1-4)GlcNAc(b1-2)Man(a1-3)[GlcNAc(b1-3)Gal(b1-4)GlcNAc(b1-2)Man(a1-6)]Man(b1-4)GlcNAc(b1-4)[Fuc(a1-6)]GlcNAc
Outline: as §1

[41] = target: GlcNAc(b1-3)Gal(b1-4)GlcNAc(b1-3)Gal(b1-4)GlcNAc(b1-2)[GlcNAc(b1-3)Gal(b1-4)GlcNAc(b1-3)Gal(b1-4)GlcNAc(b1-6)]Man(a1-6)[GlcNAc(b1-3)Gal(b1-4)GlcNAc(b1-3)Gal(b1-4)GlcNAc(b1-2)Man(a1-3)]Man(b1-4)GlcNAc(b1-4)[Fuc(a1-6)]GlcNAc
Outline: as §1

[42] = target: Man(a1-2)Man(a1-3)Man
Outline: as §1

[43] = target: Man(a1-3)[Man(a1-6)]Man(a1-6)[Man(a1-2)Man(a1-3)]Man(b1-4)GlcNAc(b1-4)GlcNAc
Outline: as §1

[44] = target: Man(b1-4)GlcNAc
Outline: as §1

[45] = target: Neu5Ac(a2-3)Gal(b1-3)GalNAc6S
Outline: as §1

[46] = target: Neu5Ac(a2-3)Gal(b1-4)GlcNAc(b1-2)Man(a1-3)[Neu5Ac(a2-3)Gal(b1-4)GlcNAc(b1-2)Man(a1-6)]Man(b1-4)GlcNAc(b1-4)GlcNAc
Outline: as §1

[47] = target: Neu5Ac(a2-6)Gal(b1-4)GlcNAc(b1-3)Gal(b1-4)GlcNAc(b1-3)Gal(b1-4)GlcNAc(b1-2)Man(a1-3)[Neu5Ac(a2-6)Gal(b1-4)GlcNAc(b1-3)Gal(b1-4)GlcNAc(b1-3)Gal(b1-4)GlcNAc(b1-2)Man(a1-6)]GalNAc
Outline: as §1

[48] = target: Neu5Ac(a2-6)Gal(b1-4)GlcNAc(b1-3)Gal(b1-4)GlcNAc(b1-6)[Gal(b1-3)]GalNAc
Outline: as §1

[49] = target: Neu5Ac(a2-8)Neu5Ac(a2-3)Gal(b1-4)GlcNAc
Outline: as §1

[50] = target: Neu5Ac(a2-8)Neu5Gc(a2-3)Gal(b1-4)GlcNAc
Outline: as §1

B1: PX14343I-pdi-501-30-501 (Parabacteroides distasonis) (protein)
chain: SDQYSTETFWKTKEHASAGIMGCYNALKLWRSLHTMEFDMLTANAMPYNEANGTQAIGKGEHLSTTALIGSLWKNCYVGIGRTNTFIANVGGVDMDESEKAKMVGEAKFLRAFYYLSLVDKFGGVPLIIDAPNADEQAELPRNSKEEVVNQIVKDLEEAAAVLPDTYASSDLGRATKGAALALKARTLLYNSRWAEAAQAAKQVMESGVYQLFNDYRHFFSEDNKYNCEVIFDIEAKLPEYPTDYDQNIWRLNRPAPLKELVDTYLCVDGKTIEESPLYDPTRPYENRDPRLLKSIVCIGYPYLGKTITKEDVATTGFGVKKYTSYEDDVTIPLVERSAFNFILIRYAEVLLTYAEAQNEASGPDQSVYDAINQLRRRPDINMPEVPKGLTKDQMREVIRRERRIELTFEGLYYSDILRWKTAEKENNGMMHNYEGIEVVKRSFNPKRDYLWPIPYNQTVLNPNLEQNPNWD
glycan array binding signal (z-score) [1]: -0.249
glycan array binding signal (z-score) [2]: 1.95
glycan array binding signal (z-score) [3]: -0.005
glycan array binding signal (z-score) [4]: -1.15
glycan array binding signal (z-score) [5]: 1.69
glycan array binding signal (z-score) [6]: -1.54
glycan array binding signal (z-score) [7]: 2.6
glycan array binding signal (z-score) [8]: 0.082
glycan array binding signal (z-score) [9]: -0.008
glycan array binding signal (z-score) [10]: 0.362
glycan array binding signal (z-score) [11]: -0.205
glycan array binding signal (z-score) [12]: -0.237
glycan array binding signal (z-score) [13]: 0.35
glycan array binding signal (z-score) [14]: -0.707
glycan array binding signal (z-score) [15]: -0.33
glycan array binding signal (z-score) [16]: 2.67
glycan array binding signal (z-score) [17]: -0.408
glycan array binding signal (z-score) [18]: -0.375
glycan array binding signal (z-score) [19]: -0.713
glycan array binding signal (z-score) [20]: 0.623
glycan array binding signal (z-score) [21]: 1.55
glycan array binding signal (z-score) [22]: 0.741
glycan array binding signal (z-score) [23]: 0.532
glycan array binding signal (z-score) [24]: 1.6
glycan array binding signal (z-score) [25]: -0.377
glycan array binding signal (z-score) [26]: -0.562
glycan array binding signal (z-score) [27]: -0.439
glycan array binding signal (z-score) [28]: -0.11
glycan array binding signal (z-score) [29]: 1.61
glycan array binding signal (z-score) [30]: 1.86
glycan array binding signal (z-score) [31]: -0.2
glycan array binding signal (z-score) [32]: 0.301
glycan array binding signal (z-score) [33]: 0.19
glycan array binding signal (z-score) [34]: 0.12
glycan array binding signal (z-score) [35]: 1.96
glycan array binding signal (z-score) [36]: -0.398
glycan array binding signal (z-score) [37]: 0.049
glycan array binding signal (z-score) [38]: -0.768
glycan array binding signal (z-score) [39]: 1.69
glycan array binding signal (z-score) [40]: 4.66
glycan array binding signal (z-score) [41]: 1.77
glycan array binding signal (z-score) [42]: 0.611
glycan array binding signal (z-score) [43]: 0.28
glycan array binding signal (z-score) [44]: -0.706
glycan array binding signal (z-score) [45]: -0.135
glycan array binding signal (z-score) [46]: -0.301
glycan array binding signal (z-score) [47]: 2.21
glycan array binding signal (z-score) [48]: 0.989
glycan array binding signal (z-score) [49]: -0.464
glycan array binding signal (z-score) [50]: 18.3
